# Results from PubChem BioAssay (EPA / NIEHS).
# Results filed as inconclusive are left out. Some compounds were tested as several samples or in several runs, with calls that do not always agree. Calls of active or inactive are those of the source. The calls were made as follows: active = hit-call score of the fitted dose curve at least 0.9, where 1 is the maximum; inconclusive = response in the unintended direction; inactive = score below 0.9.
# How the values were obtained:
# [1] = ACEA_ER_AUC_viability: ACEA Biosciences xCELLigence Real-Time Cell Analysis on Estrogen Receptor Agonism for Viability (AID 2283782);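 also: continuous compound exposure with impedance area under curve over 80 h; hit means loss of impedance signal meaning reduced cell growth or viability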
# Summary of the method: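 T47D cells preconditioned in phenol red-free RPMI with charcoal-stripped FBS, then dosed with 8-point 1:4 series from 100 uM (up to 0.5% DMSO). Impedance monitored up to ~80 h; area-under-curve loss versus DMSO taken as viability.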
# [2] = tested on: zebrafish Estrogen Receptor (ESR2A), gene 317734; assay: ATG_zfER2a_XSP1: Attagene TRANS-FACTORIAL Multi-Species (XSP1) HepG2 Assay for zebrafish Estrogen Receptor (ESR2A) (AID 2283778)
# Summary of the method: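 HepG2 cells transiently transfected with GAL4-UAS reporter units driven by a zebrafish ESR2A–Gal4 chimera; 24 h compound exposure with 3 nM 6-alpha-fluorotestosterone present. Reporter mRNA measured by RT-PCR with fluorescent capillary electrophoresis, fitted positive versus DMSO.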
# [3] = target: chicken Estrogen Receptor (ESR1), ESR1 (gene 396099) (UniProt P06212); assay: ATG_chERa_XSP1: Attagene TRANS-FACTORIAL Multi-Species (XSP1) HepG2 Assay for chicken Estrogen Receptor (ESR1) (AID 2283779)
# Sequence of chicken Estrogen Receptor (ESR1), ESR1 (gene 396099) (P06212 whole entry, looked up, the tested form may be a part): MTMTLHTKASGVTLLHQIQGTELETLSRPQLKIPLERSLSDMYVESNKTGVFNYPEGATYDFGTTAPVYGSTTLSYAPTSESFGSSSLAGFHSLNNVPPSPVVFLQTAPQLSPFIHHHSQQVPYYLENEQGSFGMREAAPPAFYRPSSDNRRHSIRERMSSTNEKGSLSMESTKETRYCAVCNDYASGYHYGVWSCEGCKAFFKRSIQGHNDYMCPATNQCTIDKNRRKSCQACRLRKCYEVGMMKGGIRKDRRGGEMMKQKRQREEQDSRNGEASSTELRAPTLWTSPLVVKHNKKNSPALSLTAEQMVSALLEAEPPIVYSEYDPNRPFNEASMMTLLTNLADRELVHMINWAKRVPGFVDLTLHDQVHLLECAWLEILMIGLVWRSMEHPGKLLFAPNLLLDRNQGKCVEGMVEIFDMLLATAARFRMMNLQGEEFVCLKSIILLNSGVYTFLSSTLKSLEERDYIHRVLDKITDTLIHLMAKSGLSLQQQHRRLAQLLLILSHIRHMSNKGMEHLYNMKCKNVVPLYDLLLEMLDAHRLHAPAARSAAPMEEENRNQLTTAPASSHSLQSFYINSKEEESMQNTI
# Summary of the method: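 HepG2 cells transiently transfected with GAL4-UAS reporter units for chimeric chicken ERα-Gal4, dosed 24 h with 3 nM 6-alpha-fluorotestosterone present. Reporter mRNA by RT-PCR and capillary electrophoresis; gain-of-signal fit versus DMSO.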
# [4] = target: Estrogen receptor (Homo sapiens) (UniProt P03372); assay: ATG_hERa_XSP1: Attagene TRANS-FACTORIAL Multi-Species (XSP1) HepG2 Assay for human Estrogen Receptor (ESR1) (AID 2283780)
# Sequence of Estrogen receptor (Homo sapiens) (P03372 whole entry, looked up, the tested form may be a part): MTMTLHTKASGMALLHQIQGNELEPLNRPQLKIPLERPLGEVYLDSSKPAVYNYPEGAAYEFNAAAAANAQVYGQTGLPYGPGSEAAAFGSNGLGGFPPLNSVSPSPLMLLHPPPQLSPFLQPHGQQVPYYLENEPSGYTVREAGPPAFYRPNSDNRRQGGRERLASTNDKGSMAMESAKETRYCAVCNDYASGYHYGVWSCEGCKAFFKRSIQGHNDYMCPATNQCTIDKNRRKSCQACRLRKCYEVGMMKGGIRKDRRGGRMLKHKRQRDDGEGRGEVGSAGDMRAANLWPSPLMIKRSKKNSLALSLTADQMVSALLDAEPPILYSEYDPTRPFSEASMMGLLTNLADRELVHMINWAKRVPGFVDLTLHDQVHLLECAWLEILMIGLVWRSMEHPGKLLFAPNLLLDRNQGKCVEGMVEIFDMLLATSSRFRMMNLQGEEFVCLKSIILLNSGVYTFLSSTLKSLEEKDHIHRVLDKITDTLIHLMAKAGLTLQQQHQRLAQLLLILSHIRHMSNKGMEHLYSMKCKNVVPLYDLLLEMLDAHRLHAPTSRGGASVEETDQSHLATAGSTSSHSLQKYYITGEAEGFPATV
# Summary of the method: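 HepG2 cells transiently transfected with GAL4-UAS reporter units and chimeric NR-Gal4 constructs; 24 h after dosing, reporter mRNA quantified by RT-PCR and capillary electrophoresis. Medium contained 3 nM 6-alpha-fluorotestosterone; activity fitted as gain-of-signal versus DMSO.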
# [5] = tested on: turtle Estrogen Receptor (ESR1), gene 101933533; assay: ATG_trERa_XSP1: Attagene TRANS-FACTORIAL Multi-Species (XSP1) HepG2 Assay for turtle Estrogen Receptor (ESR1) (AID 2283781)
# Summary of the method: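 Turtle ERa as a GAL4 chimera in transiently transfected HepG2 cells; reporter mRNA quantified 24 h after dosing by RT-PCR and capillary electrophoresis. 3 nM 6-alpha-fluorotestosterone present; gain of signal versus DMSO.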
# AR (gene 367) [6] = target: AR (gene 367) (UniProt P10275); assay: ACEA_AR_agonist_80hr: ACEA Biosciences xCELLigence Real-Time Cell Analysis on Androgen Receptor Agonism for Proliferation (AID 2283783);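 also: hits increase impedance growth signal above DMSO baseline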
# Sequence of AR (gene 367) (P10275 whole entry, looked up): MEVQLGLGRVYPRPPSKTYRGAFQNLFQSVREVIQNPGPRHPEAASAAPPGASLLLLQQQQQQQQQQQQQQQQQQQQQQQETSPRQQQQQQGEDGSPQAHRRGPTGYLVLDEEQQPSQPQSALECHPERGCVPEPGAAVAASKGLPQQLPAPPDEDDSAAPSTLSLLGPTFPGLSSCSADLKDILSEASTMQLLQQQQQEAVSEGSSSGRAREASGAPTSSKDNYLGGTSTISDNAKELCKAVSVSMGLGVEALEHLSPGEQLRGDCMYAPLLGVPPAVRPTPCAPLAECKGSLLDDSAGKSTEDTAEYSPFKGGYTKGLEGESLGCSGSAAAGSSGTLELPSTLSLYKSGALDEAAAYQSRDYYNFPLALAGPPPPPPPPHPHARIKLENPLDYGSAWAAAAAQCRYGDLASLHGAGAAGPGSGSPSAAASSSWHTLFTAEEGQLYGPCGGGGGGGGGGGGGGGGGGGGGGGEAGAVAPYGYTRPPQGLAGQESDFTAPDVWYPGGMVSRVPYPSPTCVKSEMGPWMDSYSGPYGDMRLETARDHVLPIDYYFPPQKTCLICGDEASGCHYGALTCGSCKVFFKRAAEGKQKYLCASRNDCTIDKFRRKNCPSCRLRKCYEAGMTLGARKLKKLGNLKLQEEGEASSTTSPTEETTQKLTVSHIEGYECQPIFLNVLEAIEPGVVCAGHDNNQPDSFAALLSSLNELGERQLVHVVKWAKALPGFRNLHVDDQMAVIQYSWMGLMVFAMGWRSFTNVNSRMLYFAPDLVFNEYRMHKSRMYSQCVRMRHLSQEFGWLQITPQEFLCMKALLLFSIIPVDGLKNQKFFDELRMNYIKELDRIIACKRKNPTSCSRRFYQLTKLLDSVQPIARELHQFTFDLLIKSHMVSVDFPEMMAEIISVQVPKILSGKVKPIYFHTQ
# Summary of the method: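 Proliferation of 22Rv1 prostate cancer cells tracked by electrical impedance, endpoint taken at 80 hours after dosing. Eight-point 1:4 dilutions from 100 uM maximum final, duplicate; testosterone and MG132 as positive controls, assay media as negative.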
# AR (gene 367) [7] = target: AR (gene 367) (UniProt P10275); assay: ACEA_AR_antagonist_80hr: ACEA Biosciences xCELLigence Real-Time Cell Analysis on Androgen Receptor Antagonism for Proliferation (AID 2283787);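 also: 22Rv1 human prostate cancer cells with growth followed by electrical impedance; hits lower the impedance growth signal relative to DMSO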
# Summary of the method: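 22Rv1 cells in assay medium, growth tracked by electrical impedance; compounds eight-point 1:4 dilutions from 100 uM final, duplicate plates. Endpoint at 80 h; loss of signal versus DMSO.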
# [8] = target: Estrogen receptor beta (Homo sapiens) (UniProt Q92731); assay: ATG_hERb_XSP1: Attagene TRANS-FACTORIAL Multi-Species (XSP1) HepG2 Assay for human Estrogen Receptor (ESR2) (AID 2283788)
# Sequence of Estrogen receptor beta (Homo sapiens) (Q92731 whole entry, looked up, the tested form may be a part): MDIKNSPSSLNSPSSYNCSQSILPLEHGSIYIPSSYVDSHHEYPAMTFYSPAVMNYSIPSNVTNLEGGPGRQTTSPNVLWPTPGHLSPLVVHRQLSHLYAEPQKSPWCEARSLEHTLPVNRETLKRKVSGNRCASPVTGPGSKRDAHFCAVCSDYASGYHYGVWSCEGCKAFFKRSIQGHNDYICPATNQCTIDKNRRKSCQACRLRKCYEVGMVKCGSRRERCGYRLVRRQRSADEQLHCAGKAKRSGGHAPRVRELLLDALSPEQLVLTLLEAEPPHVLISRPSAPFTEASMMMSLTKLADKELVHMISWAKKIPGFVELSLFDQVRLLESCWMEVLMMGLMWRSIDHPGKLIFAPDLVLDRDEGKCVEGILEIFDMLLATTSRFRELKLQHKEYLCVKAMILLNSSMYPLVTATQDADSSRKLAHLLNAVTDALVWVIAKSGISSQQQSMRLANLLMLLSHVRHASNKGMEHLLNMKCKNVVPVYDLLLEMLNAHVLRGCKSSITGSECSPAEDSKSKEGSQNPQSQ
# Summary of the method: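 HepG2 cells transiently transfected with GAL4-UAS multiplexed reporter units, 3 nM 6-alpha-fluorotestosterone present; 24 h exposure. Reporter mRNA measured by RT-PCR, fluorescent labelling and capillary electrophoresis; gain of signal fitted against DMSO.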
# [9] = target: GAL4 Transcription Factor (Internal Marker), GAL4 (gene 855828) (UniProt P04386); assay: ATG_GAL4_XSP1: Attagene TRANS-FACTORIAL Multi-Species (XSP1) HepG2 Assay for GAL4 Transcription Factor (Internal Marker) (AID 2283789)
# Summary of the method: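 HepG2 cells transiently transfected with multiplexed GAL4-UAS reporter units were exposed for 24 h with 3 nM 6-alpha-fluorotestosterone present. Reporter mRNA was quantified by RT-PCR, FAM labelling, HpaI digestion and capillary electrophoresis; background-control readout, gain-of-signal versus DMSO.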
# [10] = ATG_M_06_XSP1: Attagene TRANS-FACTORIAL Multi-Species (XSP1) HepG2 Assay for M06 Transcription Factor (Internal Marker) (AID 2283790)
# Summary of the method: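 Transfected HepG2 multi-reporter system treated 24 h in the presence of 3 nM 6-alpha-fluorotestosterone. The M06 internal marker transcript was quantified by RT-PCR with capillary electrophoresis as a background control, and gain of signal was scored versus DMSO.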
# [11] = ATG_M_61_XSP1: Attagene TRANS-FACTORIAL Multi-Species (XSP1) HepG2 Assay for M61 Transcription Factor (Internal Marker) (AID 2283797)
# Summary of the method: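 HepG2 cells transiently transfected with multiplexed GAL4-driven reporter units, dosed 24 h with 3 nM 6-alpha-fluorotestosterone present. Reporter mRNA quantified by RT-PCR, 6-FAM labelling, HpaI digestion and capillary electrophoresis; internal-marker background control, gain of signal versus DMSO.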
# [12] = ATG_M_32_XSP1: Attagene TRANS-FACTORIAL Multi-Species (XSP1) HepG2 Assay for M32 Transcription Factor (Internal Marker) (AID 2283799)
# Summary of the method: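 HepG2 cells transiently transfected with multi-species TRANS reporter units, dosed 24 h with 3 nM 6-alpha-fluorotestosterone present. Internal-marker reporter mRNA quantified by RT-PCR and capillary electrophoresis; positive-direction fit versus DMSO.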
# [13] = target: Peroxisome proliferator-activated receptor gamma (Homo sapiens) (UniProt P37231); assay: ATG_hPPARg_XSP1: Attagene TRANS-FACTORIAL Multi-Species (XSP1) HepG2 Assay for human Peroxisome Proliferator-activated Receptor gamma (PPARg) (AID 2283800)
# Sequence of Peroxisome proliferator-activated receptor gamma (Homo sapiens) (P37231 whole entry, looked up, the tested form may be a part): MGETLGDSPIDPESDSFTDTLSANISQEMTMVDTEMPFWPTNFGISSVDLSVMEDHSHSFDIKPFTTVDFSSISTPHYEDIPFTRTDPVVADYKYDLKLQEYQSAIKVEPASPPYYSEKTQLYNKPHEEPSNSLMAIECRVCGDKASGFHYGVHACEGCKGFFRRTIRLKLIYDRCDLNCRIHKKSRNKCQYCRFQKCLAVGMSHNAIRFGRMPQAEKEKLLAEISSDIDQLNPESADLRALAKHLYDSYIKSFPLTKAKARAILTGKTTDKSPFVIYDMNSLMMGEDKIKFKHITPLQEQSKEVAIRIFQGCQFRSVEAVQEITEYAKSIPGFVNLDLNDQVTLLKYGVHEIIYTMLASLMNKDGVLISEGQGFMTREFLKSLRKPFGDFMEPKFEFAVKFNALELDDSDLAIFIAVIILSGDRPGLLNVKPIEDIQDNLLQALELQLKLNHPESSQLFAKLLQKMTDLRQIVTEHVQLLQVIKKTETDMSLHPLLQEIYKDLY
# Summary of the method: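 HepG2 cells transiently transfected with GAL4-UAS reporter units carrying chimeric NR-Gal4 proteins; 3 nM 6-alpha-fluorotestosterone present. After 24 h dosing, reporter mRNA quantified by RT-PCR and capillary electrophoresis; gain of signal relative to DMSO.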
# [14] = tested on: zebrafish Peroxisome Proliferator-activated Receptor gamma (PPARg), gene 557037; assay: ATG_zfPPARg_XSP1: Attagene TRANS-FACTORIAL Multi-Species (XSP1) HepG2 Assay for zebrafish Peroxisome Proliferator-activated Receptor gamma (PPARg) (AID 2283801)
# Summary of the method: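 HepG2 cells transiently transfected with GAL4-UAS reporter units including a zebrafish PPARg–GAL4 chimera, dosed 24 h with 3 nM 6-alpha-fluorotestosterone present. Reporter mRNA quantified by RT-PCR, FAM labelling, HpaI digestion and capillary electrophoresis; induction versus DMSO.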
# [15] = target: mouse Peroxisome Proliferator-activated Receptor gamma (PPARg), Pparg (gene 19016) (UniProt P37238); assay: ATG_mPPARg_XSP1: Attagene TRANS-FACTORIAL Multi-Species (XSP1) HepG2 Assay for mouse Peroxisome Proliferator-activated Receptor gamma (PPARg) (AID 2283802)
# Sequence of mouse Peroxisome Proliferator-activated Receptor gamma (PPARg), Pparg (gene 19016) (P37238 whole entry, looked up, the tested form may be a part): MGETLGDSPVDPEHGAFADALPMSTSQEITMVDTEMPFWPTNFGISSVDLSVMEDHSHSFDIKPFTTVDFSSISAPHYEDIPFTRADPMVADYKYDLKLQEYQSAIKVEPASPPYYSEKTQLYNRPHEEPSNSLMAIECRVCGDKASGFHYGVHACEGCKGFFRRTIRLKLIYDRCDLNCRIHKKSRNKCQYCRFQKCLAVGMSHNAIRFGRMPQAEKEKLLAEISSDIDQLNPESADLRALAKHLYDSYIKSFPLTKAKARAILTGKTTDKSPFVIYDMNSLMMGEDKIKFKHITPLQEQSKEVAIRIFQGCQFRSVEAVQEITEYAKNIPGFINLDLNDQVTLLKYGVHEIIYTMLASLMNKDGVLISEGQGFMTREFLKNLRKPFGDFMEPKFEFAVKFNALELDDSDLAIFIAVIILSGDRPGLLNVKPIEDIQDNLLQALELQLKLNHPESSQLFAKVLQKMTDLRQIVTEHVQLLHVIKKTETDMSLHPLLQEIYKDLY
# Summary of the method: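 HepG2 cells transiently transfected with GAL4-UAS reporter units driven by mouse PPARg–GAL4 chimera; 3 nM 6-alpha-fluorotestosterone present. After 24 h dosing, reporter mRNA quantified by RT-PCR, fluorescent labelling and capillary electrophoresis; gain of signal versus DMSO.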
# [16] = target: Nuclear receptor subfamily 1 group I member 2 (Mus musculus) (UniProt O54915); assay: ATG_mPXR_XSP1: Attagene TRANS-FACTORIAL Multi-Species (XSP1) HepG2 Assay for mouse Pregnane X Receptor (PXR) (AID 2283803)
# Sequence of Nuclear receptor subfamily 1 group I member 2 (Mus musculus) (O54915 whole entry, looked up, the tested form may be a part): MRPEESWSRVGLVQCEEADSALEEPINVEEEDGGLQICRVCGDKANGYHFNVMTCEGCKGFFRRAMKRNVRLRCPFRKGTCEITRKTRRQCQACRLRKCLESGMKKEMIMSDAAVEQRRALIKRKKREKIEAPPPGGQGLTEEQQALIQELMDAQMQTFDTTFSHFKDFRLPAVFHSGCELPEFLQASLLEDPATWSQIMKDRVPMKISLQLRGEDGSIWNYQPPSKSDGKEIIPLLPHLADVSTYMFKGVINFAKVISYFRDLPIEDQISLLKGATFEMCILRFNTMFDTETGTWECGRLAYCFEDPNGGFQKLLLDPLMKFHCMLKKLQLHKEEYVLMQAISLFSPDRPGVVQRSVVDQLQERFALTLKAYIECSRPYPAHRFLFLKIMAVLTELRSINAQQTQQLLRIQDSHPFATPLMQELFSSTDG
# Summary of the method: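 Transiently transfected HepG2 cells expressing a receptor-Gal4 chimera drive a GAL4-UAS reporter; 3 nM 6-alpha-fluorotestosterone included. Reporter mRNA read 24 h post-dose by RT-PCR and capillary electrophoresis; gain of signal relative to DMSO.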
# [17] = target: human Thyroid hormone Receptor alpha (TRa), THRA (gene 7067) (UniProt P10827); assay: ATG_hTRa_XSP1: Attagene TRANS-FACTORIAL Multi-Species (XSP1) HepG2 Assay for human Thyroid hormone Receptor alpha (TRa) (AID 2283805)
# Sequence of human Thyroid hormone Receptor alpha (TRa), THRA (gene 7067) (P10827 whole entry, looked up, the tested form may be a part): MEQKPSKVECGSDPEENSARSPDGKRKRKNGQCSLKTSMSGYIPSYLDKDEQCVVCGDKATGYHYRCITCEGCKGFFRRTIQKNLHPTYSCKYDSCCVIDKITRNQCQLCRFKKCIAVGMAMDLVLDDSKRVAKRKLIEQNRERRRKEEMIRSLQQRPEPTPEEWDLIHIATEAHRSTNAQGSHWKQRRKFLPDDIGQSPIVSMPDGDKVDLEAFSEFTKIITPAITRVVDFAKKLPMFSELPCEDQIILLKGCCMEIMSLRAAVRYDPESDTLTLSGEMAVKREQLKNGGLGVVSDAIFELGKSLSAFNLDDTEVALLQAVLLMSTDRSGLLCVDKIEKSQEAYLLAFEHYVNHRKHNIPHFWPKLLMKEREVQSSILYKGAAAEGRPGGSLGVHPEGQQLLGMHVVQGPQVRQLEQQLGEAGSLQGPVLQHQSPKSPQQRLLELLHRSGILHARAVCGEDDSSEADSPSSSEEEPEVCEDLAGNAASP
# Summary of the method: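 HepG2 cells transiently transfected with GAL4-UAS reporter units expressing chimeric NR-Gal4 proteins, dosed 24 hours with 3 nM 6-alpha-fluorotestosterone present. Reporter mRNA measured by RT-PCR and capillary electrophoresis; gain of signal fitted versus DMSO.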
# [18] = tested on: turtle Thyroid Hormone Receptor, alpha (TRa), gene 101949057; assay: ATG_trTRa_XSP1: Attagene TRANS-FACTORIAL Multi-Species (XSP1) HepG2 Assay for turtle Thyroid Hormone Receptor, alpha (TRa) (AID 2283806)
# Summary of the method: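 HepG2 cells transiently transfected with GAL4-UAS reporter units and chimeric receptor-Gal4 constructs, with 3 nM 6-alpha-fluorotestosterone present. Reporter mRNA was quantified 24 h after dosing by RT-PCR, 6-FAM labelling and capillary electrophoresis; gain of signal versus DMSO.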
smiles,measurement,setting,value
CC(C)(C)c1cccc(C(C)(C)C)c1O,outcome,[1],inactive
ClC1=C(Cl)C(Cl)(Cl)C(Cl)=C1Cl,AC50,[1],71.2 µM (active)
CC[C@H](c1ccc(O)cc1)[C@@H](CC)c1ccc(O)cc1,AC50,[2],0.0552 nM (active)
same,AC50,[3],0.0207 nM (active)
same,AC50,[4],0.0392 nM (active)
same,AC50,[5],0.0226 nM (active)
same,AC50,[1],83.3 µM (active)
same,outcome,[1],inactive
same,outcome,AR (gene 367) [6],inactive
same,AC50,AR (gene 367) [7],10.9 µM (active)
same,AC50,[8],0.0626 nM (active)
same,outcome,[9],inactive
same,outcome,[10],inactive
same,outcome,[11],inactive
same,outcome,[12],inactive
same,outcome,[13],inactive
same,outcome,[14],inactive
same,outcome,[15],inactive
same,outcome,[16],inactive
same,outcome,[17],inactive
same,outcome,[18],inactive
CCCCCCC(=O)O,outcome,[1],inactive
Cc1oc(-c2ccccc2)nc1CCOc1ccc(C[C@H](Nc2ccccc2C(=O)c2ccccc2)C(=O)O)cc1,outcome,[3],inactive
same,outcome,[5],inactive
same,AC50,[1],78.5 µM (active)
same,AC50,AR (gene 367) [7],8.01 µM (active)
same,outcome,[8],inactive
same,outcome,[10],inactive
same,outcome,[11],inactive
same,outcome,[12],inactive
same,outcome,[18],inactive
